54 molecules from ChEMBL document CHEMBL4513216, “Probing the Open Global Health Chemical Diversity Library for Multistage-Active Starting Points for Next-Generation Antimalarials” (ACS Infect Dis, 2020) can be followed below.

The whole screen tested about 69,000 compounds, of which about 8,600 (12%) showed an effect of 50% or more. What follows is part of a selection rich in strong results, with near analogues and random picks from the rest.

This test relates to Plasmodium berghei. The test can be described thus: Screen against P. berghei liver stage (PbLuc), transformed with Luciferase, at 10uM. It counts as functional, HepG2. The settings on record: tested at 10 uM.
As for `O=C(NCc1ccccc1)[C@H]1C[C@H]2CN(C(=O)NC3CCCC3)C[C@@H]1O2`, the INHIBITION is on record as 7.65%. Then `CC1(C)CN(Cc2cc(C3CCCCC3)no2)CC[C@]1(C)O`, with 47.7%; and `CCNC(=O)c1nnc2ccc(N3CCOCC3)cc2n1`, with 30%; and `CCNC(=O)[C@@H]1C[C@@H](N)CN1C(=O)c1[nH]c2ccccc2c1CC`, with 11.5%.

In the case of `COC(=O)c1ccc(C(=O)NCC(O)c2cccn2C)cc1` (centres undefined), the INHIBITION is on record as -52.5%. The same measure for `COCCN1CCc2ncnc(NC3CC3)c2CC1`: -31.1%.

Turning to `COCCN(CCOC)S(=O)(=O)N(C)Cc1ccncc1`, the INHIBITION came to 56%. The same measure for `Cn1c(CCN2CCN(CCc3ccccc3)CC2)nc2ccccc21`: 49.9%; for `Cc1ccc(C(=O)N2CC[C@@H]3[C@H]2CCC(=O)N3CCN(C)C)cn1`: 79.2%; for `CNC(=O)NC(=O)C(C)N1CCCc2cc(OC)ccc2C1` (centres undefined): -25.1%.

Turning to `Cc1nc2ncccn2c1C(=O)N1CCc2[nH]cnc2C1`, the INHIBITION stood at 22.5%. Consider `Cn1nccc1CCC(=O)N1CCOC(c2cnccn2)C1` (centres undefined), for which the INHIBITION amounted to 2.71%. Then `COc1ccccc1-n1c(C)cc(CNC(=O)NC(C)C)c1C`, with 25.1%; and `CCc1nc(CN(C(C)=O)C2CCN(CCc3ccccn3)C2)no1` (centres undefined), with 29.7%. `CCC(C(=O)N(C)Cc1cc(C2CC2)[nH]n1)n1cccn1` (centres undefined): the INHIBITION is recorded as -33.5%. Then `COc1cccc(CN2CC[C@H](c3nnc(-c4ccco4)o3)C2)c1`, with -26.1%. `CC(=O)NCC(=O)N1CCc2c(CNc3ncccn3)cncc2C1`: the INHIBITION worked out at -2.17%. Turning to `O=C1[C@@H]2CN(c3ncccc3Cl)C[C@]2(C(=O)O)CN1CC1CC1`, the INHIBITION worked out at 39.1%. The same measure for `CC(=O)N1CCCC(Cc2cnc(-c3c(C)nn(C)c3C)cn2)C1` (centres undefined): -10.4%. Then `CCCC(=O)N(CCCN1CCOCC1)c1nc2c(C)c(C)ccc2s1`, with 60.1%. For `Cc1nc(CN(C)C(=O)NC(C)c2ccc3c(c2)OCCO3)cs1` (centres undefined), the INHIBITION came to 31.2%. Turning to `Cc1cccc(CN2CCC3(CC2)CC(Oc2cccnc2)C3)n1`, the INHIBITION is listed as 0.923%. In the case of `COCC(=O)N1CCC2(CC1)CC(=O)N(Cc1ccc(Cl)cc1)C2`, the INHIBITION is 14%. The same measure for `Cc1cc(C)n(-c2ccc(C(=O)NCC(CO)Cc3ccco3)cc2)n1` (centres undefined): 32.1%; for `Cc1ccc2c(n1)N(CCn1cccn1)CCN(C(=O)NC1CC1)C2`: 37.8%. Take `Cc1cc(N(C)C)cc(C2CCN(S(=O)(=O)c3cccs3)C2)n1` (centres undefined): the INHIBITION turned out to be 46.55%. The same measure for `CC(C(=O)NCC1CCN(c2ccncc2)CC1)S(C)(=O)=O` (centres undefined): -7.94%; for `O=C(CCN1CCc2ccccc21)N1C[C@@H](O)[C@H](N2CCCC2)C1`: 56.8%. In the case of `Cc1cc(CNC2(c3ccccc3F)CC2)no1`, the INHIBITION was -4.73%. Then `Cc1ccc(NCCCNC(=O)C2CCCN(Cc3ccco3)C2)nc1` (centres undefined), with 75.1%; and `CSc1ncccc1C(=O)N1C[C@@H]2CC[C@H]1CN(C(C)=O)C2`, with -31.1%; and `Cn1ncc2c1CCCC2NCc1ccc(Br)s1` (centres undefined), with 35.3%. In the case of `Cc1ccnc(NC(=O)C(C)Cn2cncn2)c1` (centres undefined), the INHIBITION amounted to 28.4%. The same measure for `CCNC(=O)CN(CC)C(=O)Cc1csc(C(C)C)n1`: 81.6%. Then `CCN1CCCC12CCN(Cc1cccnc1OC)CC2`, with 42.3%. The same measure for `CC(=O)c1cccc(OCCCC(=O)N(C)CCc2ccncc2)c1`: -8.19%; for `CC(Nc1cccc(CN2CCOC2=O)c1)C(=O)NC(=O)NC(C)(C)C` (centres undefined): 3.75%; for `CN1CC(=O)N(c2ccccc2)CC12CCN(CC1CC1)C2` (centres undefined): 48.9%. Turning to `COc1ccc2c(c1)C(C(=O)NCCN1CCNC1=O)CC(=O)N2` (centres undefined), the INHIBITION came out at 5.36%.

For `O=C(C1CCN(c2cccnn2)C1)N1CCOCC1` (centres undefined), the INHIBITION was 18.3%. The same measure for `c1cnn(CCN2CCOC(Cn3cccn3)C2)c1` (centres undefined): -59.4%; for `Cc1nn(C)cc1C(C)Nc1ncc(C(N)=O)cc1Cl` (centres undefined): 71.1%; for `COc1ncccc1NC(=O)C1CCOCC1`: 43.3%. Then `CCc1cc(=O)[nH]c(-c2ccc(NC(C)CN3CCOCC3)nc2)n1` (centres undefined), with -33.9%; and `O=C(N[C@@H]1CN(Cc2cccs2)[C@@H]2COC[C@@H]21)C1CCC1`, with -0.804%; and `CCn1cc(CN2CCCN(C(=O)CCc3cccs3)CC2)cn1`, with 11.4%. `CS(=O)(=O)NCC1CCCN(C(=O)Nc2ccccc2N2CCCC2)C1` (centres undefined): the INHIBITION worked out at -75.9%. The same measure for `O=C(NCc1nnc2n1CCCC2)c1ccc(C2CCCO2)s1` (centres undefined): 59.1%; for `COc1ccc(CCN2C(=O)O[C@@H]3CN(C4CCOCC4)C[C@@H]32)cc1`: -5.12%. `CC(C)NC(=O)N1CCN(CC2CC2)c2ncccc2C1`: the INHIBITION is 30.3%.

On to `CC(C)c1nnc(CNC2CCCN(Cc3noc(C4CC4)n3)C2)o1` (centres undefined), for which the INHIBITION came out at 19.5%. The same measure for `Cc1ccc(-c2ccnc(N(C)CC3CCCO3)n2)c(C)n1` (centres undefined): 47.4%; for `COc1cccc(CC(=O)N2CCN(C)c3ncccc3C2)c1`: -93%; for `Cc1ccsc1C(=O)Nc1cnn(CC(=O)NC2CCCC2)c1`: -4.63%.
